From PubChem BioAssay AID1159580 (chemical genetic matrix, 2015)
Among all 5,500 compounds or so, about 2,000 (36%) were called active. Another 18% or so got no clear call; they are omitted. No stated cut-off is given here; in the data, active means normalized growth mostly below about 0.91 (no sharp cut-off); inconclusive means no clear call, values can overlap the other calls; inactive means mostly above about 0.92. Some of the results follow.

Test: chemical genetic growth profiling, strain panel (AID 1159580);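 further: tested at 20 µM; growth read once vehicle control cultures reached saturation at 30 °C; 1 = growth at the plate median or of vehicle wells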
Conditions: growth OD

Measured: normalized growth

CCC(=O)OCC(=O)[C@@]1(OC(=O)CC)[C@@H](C)CC2C3CCC4=CC(=O)C=C[C@]4(C)C3(F)[C@@H](O)C[C@@]21C (some centres undefined)
inactive: S. cerevisiae deletion strains, locus YJR066W, strain TOR1, stronger effect = lower value 0.989 | S. cerevisiae deletion strains, locus YJR075W, strain HOC1, stronger effect = lower value 0.945 | S. cerevisiae deletion strains, locus YKL009W, strain mrt4, stronger effect = lower value 0.891 | S. cerevisiae deletion strains, locus YKL068W, stronger effect = lower value 0.958 | S. cerevisiae deletion strains, locus YKL085W, strain MDH1 (second series), stronger effect = lower value 0.959 | S. cerevisiae deletion strains, locus YKL085W, strain MDH1, stronger effect = lower value 0.959 | S. cerevisiae deletion strains, locus YKL160W, strain elf1, stronger effect = lower value 1.01 | S. cerevisiae deletion strains, locus YKR001C, strain vps1, stronger effect = lower value 0.916 | S. cerevisiae deletion strains, locus YKR026C, strain gcn3, stronger effect = lower value 0.997 | S. cerevisiae deletion strains, locus YKR091W, strain srl3, stronger effect = lower value 0.997 | S. cerevisiae deletion strains, locus YLL001W, strain dnm1, stronger effect = lower value 1.01 | S. cerevisiae deletion strains, locus YLL026W, stronger effect = lower value 1.01 | S. cerevisiae deletion strains, locus YLL041C, strain sdh2, stronger effect = lower value 0.994 | S. cerevisiae deletion strains, locus YLR027C, strain aat2, stronger effect = lower value 0.999 | S. cerevisiae deletion strains, locus YLR039C, strain RIC1, stronger effect = lower value 0.85 | S. cerevisiae deletion strains, locus YLR058C, strain SHM2, stronger effect = lower value 0.943 | S. cerevisiae deletion strains, locus YLR102C, strain apc9, stronger effect = lower value 0.973 | S. cerevisiae deletion strains, locus YLR113W, strain HOG1, stronger effect = lower value 1.05 | S. cerevisiae deletion strains, locus YLR221C, strain rsa3, stronger effect = lower value 1.01 | S. cerevisiae deletion strains, locus YLR258W, strain gsy2, stronger effect = lower value 0.997 | S. cerevisiae deletion strains, locus YLR262C, strain YPT6 (second series), stronger effect = lower value 1 | S. cerevisiae deletion strains, locus YLR262C, strain YPT6, stronger effect = lower value 0.772 | S. cerevisiae deletion strains, locus YLR268W, strain sec22, stronger effect = lower value 0.915 | S. cerevisiae deletion strains, locus YLR320W, strain mms22, stronger effect = lower value 1.02 | S. cerevisiae deletion strains, locus YLR342W, strain FKS1, stronger effect = lower value 1.01 | S. cerevisiae deletion strains, locus YLR357W, strain rsc2, stronger effect = lower value 1.02 | S. cerevisiae deletion strains, locus YLR370C, strain arc18, stronger effect = lower value 1 | S. cerevisiae deletion strains, locus YLR371W, strain rom2, stronger effect = lower value 0.95 | S. cerevisiae deletion strains, locus YLR384C, strain iki3, stronger effect = lower value 0.998 | S. cerevisiae deletion strains, locus YML016C, strain PPZ1, stronger effect = lower value 0.967 | S. cerevisiae deletion strains, locus YML120C, strain ndi1, stronger effect = lower value 0.995 | S. cerevisiae deletion strains, locus YML124C, strain tub3, stronger effect = lower value 0.953 | S. cerevisiae deletion strains, locus YMR058W, strain fet3, stronger effect = lower value 0.997 | S. cerevisiae deletion strains, locus YMR078C, strain ctf18, stronger effect = lower value 0.925 | S. cerevisiae deletion strains, locus YMR125W, strain sto1, stronger effect = lower value 0.984 | S. cerevisiae deletion strains, locus YMR129W, stronger effect = lower value 0.99 | S. cerevisiae deletion strains, locus YMR205C, strain PFK2, stronger effect = lower value 1.02 | S. cerevisiae deletion strains, locus YMR231W, strain pep5, stronger effect = lower value 1.02 | S. cerevisiae deletion strains, locus YMR307W, strain GAS1, stronger effect = lower value 0.642 | S. cerevisiae deletion strains, locus YNL067W, strain RPL9B, stronger effect = lower value 0.994 | S. cerevisiae deletion strains, locus YNL071W, strain lat1, stronger effect = lower value 0.998 | S. cerevisiae deletion strains, locus YNL128W, strain TEP1, stronger effect = lower value 0.941 | S. cerevisiae deletion strains, locus YNL153C, strain GIM3, stronger effect = lower value 0.945 | S. cerevisiae deletion strains, locus YNL183C, strain NPR1, stronger effect = lower value 0.974 | S. cerevisiae deletion strains, locus YNL209W, strain ssb2, stronger effect = lower value 0.994 | S. cerevisiae deletion strains, locus YNL233W, strain BNI4, stronger effect = lower value 0.902 | S. cerevisiae deletion strains, locus YNL248C, strain rpa49, stronger effect = lower value 0.994 | S. cerevisiae deletion strains, locus YNL250W, strain rad50, stronger effect = lower value 0.907 | S. cerevisiae deletion strains, locus YNL271C, strain bni1, stronger effect = lower value 0.951 | S. cerevisiae deletion strains, locus YNL298W, strain CLA4, stronger effect = lower value 0.942 | S. cerevisiae deletion strains, locus YNL322C, strain KRE1 (second series), stronger effect = lower value 0.982 | S. cerevisiae deletion strains, locus YNR049C, strain mso1, stronger effect = lower value 0.999 | S. cerevisiae deletion strains, locus YNR052C, strain pop2, stronger effect = lower value 0.955 | S. cerevisiae deletion strains, locus YOL012C, strain htz1 1.01 | S. cerevisiae deletion strains, locus YOL147C, strain pex11, stronger effect = lower value 0.958 | S. cerevisiae deletion strains, locus YOR001W, strain rrp6, stronger effect = lower value 0.992 | S. cerevisiae deletion strains, locus YOR061W, strain CKA2, stronger effect = lower value 0.93 | S. cerevisiae deletion strains, locus YOR069W, strain VPS5, stronger effect = lower value 0.973 | S. cerevisiae deletion strains, locus YOR070C, strain gyp1, stronger effect = lower value 1 | S. cerevisiae deletion strains, locus YOR080W, strain dia2, stronger effect = lower value 1.01 | S. cerevisiae deletion strains, locus YOR083W, strain WHI5, stronger effect = lower value 1 | S. cerevisiae deletion strains, locus YOR106W, strain vam3, stronger effect = lower value 0.995 | S. cerevisiae deletion strains, locus YOR136W, strain idh2, stronger effect = lower value 0.981 | S. cerevisiae deletion strains, locus YOR144C, strain elg1, stronger effect = lower value 0.953 | S. cerevisiae deletion strains, locus YOR231W, strain MKK1, stronger effect = lower value 0.994 | S. cerevisiae deletion strains, locus YOR265W, strain rbl2, stronger effect = lower value 1.01 | S. cerevisiae deletion strains, locus YOR270C, strain vph1, stronger effect = lower value 0.887 | S. cerevisiae deletion strains, locus YOR290C, strain snf2, stronger effect = lower value 0.981 | S. cerevisiae deletion strains, locus YOR316C, strain cot1, stronger effect = lower value 0.961 | S. cerevisiae deletion strains, locus YPL051W, strain arl3, stronger effect = lower value 1 | S. cerevisiae deletion strains, locus YPL055C, strain LGE1, stronger effect = lower value 0.853 | S. cerevisiae deletion strains, locus YPL078C, strain atp4, stronger effect = lower value 0.996 | S. cerevisiae deletion strains, locus YPL106C, strain sse1, stronger effect = lower value 1.03 | S. cerevisiae deletion strains, locus YPL240C, strain hsp82, stronger effect = lower value 0.997 | S. cerevisiae deletion strains, locus YPL256C, strain CLN2, stronger effect = lower value 0.998 | S. cerevisiae deletion strains, locus YPR119W, strain clb2, stronger effect = lower value 0.953 | S. cerevisiae deletion strains, locus YPR141C, strain kar3, stronger effect = lower value 0.964 | S. cerevisiae deletion strains, locus YPR163C, strain tif3, stronger effect = lower value 0.942 | S. cerevisiae deletion strains, locus YPR167C, strain met16, stronger effect = lower value 0.936 | S. cerevisiae deletion strains, strain wtn01, stronger effect = lower value 0.959 | S. cerevisiae strains, strain wild type, stronger effect = lower value 0.929
active: S. cerevisiae deletion strains, locus YJR043C, strain POL32, stronger effect = lower value 0.841 | S. cerevisiae deletion strains, locus YLR330W, strain CHS5, stronger effect = lower value 0.898 | S. cerevisiae deletion strains, locus YLR342W, strain FKS1 (second series), stronger effect = lower value 0.741 | S. cerevisiae deletion strains, locus YLR418C, strain cdc73, stronger effect = lower value 0.777 | S. cerevisiae deletion strains, locus YML032C, strain rad52, stronger effect = lower value 0.843 | S. cerevisiae deletion strains, locus YMR223W, strain ubp8, stronger effect = lower value 0.876 | S. cerevisiae deletion strains, locus YNL307C, strain MCK1, stronger effect = lower value 0.835 | S. cerevisiae deletion strains, locus YOR184W, strain ser1, stronger effect = lower value 0.838
